Experiment [1] can be described thus: binders of probe aFSTL3 on microarray, primary screen, stem cell growth factor project, biochemical, small-molecule microarray, fluorescence 635/667 (AID 1064).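 Further: measures binding of the biotinylated anti-FSTL3 antibody to printed compounds.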 Particulars: higher = more signal.
The nature of experiment [2]: binders from COS7 lysate, DM2A8 probe, primary screen, torsin A project, cell lysate, small-molecule microarray, fluorescence 635/667 (AID 1065). Particulars: higher = more signal, COS7 lysate expressing mutant human TOR1A.
Experiment [3] is described as follows: binders of probe aFGF2 on microarray, primary screen, stem cell growth factor project, biochemical, small-molecule microarray, fluorescence 635/667 (AID 1067).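 Further: measures binding of biotinylated aFGF2 protein to printed compounds on slides; z-score merges feature fluorescence and signal-to-noise across triplicate slides.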 Particulars: higher = more signal.
Experiment [4] is described as follows: binders of probe aFGF10 on microarray, primary screen, stem cell growth factor project, biochemical, small-molecule microarray, fluorescence 635/667 (AID 1071).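 Further: score merges 667 nm spot intensity and signal to noise from triplicate slides.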 Particulars: higher = more signal.
Experiment [5] addresses Neurogenic locus notch homolog protein 2 (Homo sapiens) (UniProt Q04721). Put plainly: Notch2 binders on small-molecule microarrays, primary screen, biochemical, small-molecule microarray, 635 nm fluorescence, stem cell growth factors (AID 1073). Particulars: Notch2 binding, higher = more signal.
The target of experiment [6] is Pro-neuregulin-1, membrane-bound isoform (Homo sapiens) (UniProt Q02297). Put plainly: NRG1 binders on small-molecule microarrays, primary screen, psychiatric disease protein project, biochemical, small-molecule microarray, fluorescence 635/667 (AID 1075).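 Further: score combines 667 nm spot fluorescence with signal to noise.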 The settings on record: NRG1 binding, 635 nm fluorescence, higher = more signal.
Experiment [7] concerns Neuregulin-1 EGF-like domain. Put plainly: binders of neuregulin-1 EGF-like domain, primary screen, biochemical, small-molecule microarray, 635 nm fluorescence (AID 1081).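 Further: binding of the protein to compounds printed on small-molecule microarray slides.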 The settings on record: small-molecule microarray binding, higher = more signal.
The nature of experiment [8]: FRG1 promoter luciferase signal modulators, primary screen, FRG1 inhibition for FSHD, cell-based, C2C12 myotubes, firefly/Renilla luciferase, luminescence (AID 1084). Particulars: higher = more signal, called active from +8 up or from −8 down.
Experiment [9] can be described thus: binders of probe aFST on microarray, primary screen, stem cell growth factor project, biochemical, small-molecule microarray, fluorescence 635/667 (AID 1086).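 Further: score merges 667 nm fluorescence with signal-to-noise of each printed compound spot.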 Particulars: higher = more signal.
Experiment [10] in a line: binders of probe aHhip on microarray, primary screen, stem cell growth factor project, biochemical, small-molecule microarray, fluorescence 635/667 (AID 1087).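 Further: score merges spot fluorescence at 667nm with spot signal to noise ratio.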 Particulars: higher = more signal.
The subject of experiment [11] is PRMT1 (protein arginine N-methyltransferase 1). Kind of experiment: PRMT1 binders on small-molecule microarrays, primary screen, biochemical, small-molecule microarray, 635 nm fluorescence (AID 1088).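 Further: binding of Prmt1 protein to compounds spotted on small-molecule microarray slides.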 Particulars: small-molecule microarray binding, higher = more signal.
Experiment [12] in a line: yeast growth modulation, basal conditions, primary screen, YJM789 clinical isolate, OD600, 24 h (AID 1089).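 Further: growth of clinical yeast isolate S. cerevisiae YJM 789 seeded 1000 cells per well; test concentration not given here.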 Particulars: S. cerevisiae YJM789 growth, higher = more signal, called active from +8 up or from −8 down.
The nature of experiment [13]: fission yeast growth modulation, primary screen, strain 972, OD600, 24 h, no modulator (AID 1090).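 Further: basal condition with compound alone and no growth modifier present; test concentration not given here.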 The settings on record: S. pombe 972 growth, higher = more signal, called active from +8 up or from −8 down.
Experiment [14] is described as follows: S. cerevisiae growth modulation with rapamycin, primary screen, strain BY4716, OD600, 96 h (AID 1091). Further: test concentration not given here. Particulars: higher = more signal, called active from +8 up or from −8 down.
The target in experiment [15] is Torsin-1A-interacting protein 2 (Homo sapiens) (UniProt Q8NFQ8). Put plainly: LULL1 binders on small-molecule microarray, primary screen, cell lysate, human LULL1 lysate, 635/667 nm fluorescence (AID 1092).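 Further: probe is lysate of COS7 cells overexpressing human LULL1; score merges per-feature 667 nm fluorescence with signal-to-noise.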 Particulars: hLULL1 lysate binding, 635 nm fluorescence, higher = more signal.
Experiment [16] is described as follows: E. coli growth modulation, two-sided OD650, primary screen, E. coli filamentation project, strain DRC41, 24 h (AID 1093).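 Further: MC1000 strain lacking acrAB efflux and sulA so SOS filamentation is blocked; test concentration not given here.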 Particulars: OD650, 24 h, higher = more signal, called active from +8 up or from −8 down.
The nature of experiment [17]: small-molecule microarray binders of probe aLefty2, primary screen, biochemical, biotinylated probe, 635/667 nm fluorescence (AID 1094).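 Further: score merges spot fluorescence near 667 nm with spot signal-to-noise ratio.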 The settings on record: higher = more signal.
The subject of experiment [18] is Noggin (protein binding on small-molecule microarray). Kind of experiment: Noggin binders on small-molecule microarray, primary screen, biochemical, 635/667 nm fluorescence (AID 1095).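 Further: score merges 667 nm feature fluorescence with signal to noise over triplicate slides.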 Particulars: 635 nm fluorescence, higher = more signal.
Experiment [19] deals with Neurogenic locus notch homolog protein 3 (Homo sapiens) (UniProt Q9UM47). Put plainly: NOTCH3 binders on small-molecule microarray, primary screen, biochemical, 635/667 nm fluorescence (AID 1096). Particulars: NOTCH3 binding, 635 nm fluorescence, higher = more signal.
Experiment [20] is described as follows: small-molecule microarray binders of probe aEGFR, primary screen, biochemical, biotinylated probe, 635/667 nm fluorescence (AID 1097).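 Further: probe is a biotinylated anti-EGFR antibody binding compounds printed on slides; score combines fluorescence near 667 nm and signal to noise of each spot.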 The settings on record: higher = more signal.

We go through five compounds from PubChem BioAssay.

Activity calls are given as the source filed them.

Sequence of Torsin-1A-interacting protein 2 (Homo sapiens) (Q8NFQ8 whole entry, looked up): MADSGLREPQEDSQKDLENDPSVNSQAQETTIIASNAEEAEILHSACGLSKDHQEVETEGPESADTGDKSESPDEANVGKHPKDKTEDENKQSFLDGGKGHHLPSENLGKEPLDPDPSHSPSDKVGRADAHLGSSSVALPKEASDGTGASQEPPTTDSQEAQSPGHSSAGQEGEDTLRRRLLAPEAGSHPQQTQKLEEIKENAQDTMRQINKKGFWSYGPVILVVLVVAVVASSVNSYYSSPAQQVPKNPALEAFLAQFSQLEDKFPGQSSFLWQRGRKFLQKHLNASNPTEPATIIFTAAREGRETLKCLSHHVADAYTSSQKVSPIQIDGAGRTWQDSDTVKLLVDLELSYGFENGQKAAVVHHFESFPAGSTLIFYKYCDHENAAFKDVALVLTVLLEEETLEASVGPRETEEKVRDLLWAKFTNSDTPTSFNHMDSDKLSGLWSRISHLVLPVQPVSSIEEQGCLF
Sequence of Pro-neuregulin-1, membrane-bound isoform (Homo sapiens) (Q02297 whole entry, looked up, the tested form may be a part, canonical isoform): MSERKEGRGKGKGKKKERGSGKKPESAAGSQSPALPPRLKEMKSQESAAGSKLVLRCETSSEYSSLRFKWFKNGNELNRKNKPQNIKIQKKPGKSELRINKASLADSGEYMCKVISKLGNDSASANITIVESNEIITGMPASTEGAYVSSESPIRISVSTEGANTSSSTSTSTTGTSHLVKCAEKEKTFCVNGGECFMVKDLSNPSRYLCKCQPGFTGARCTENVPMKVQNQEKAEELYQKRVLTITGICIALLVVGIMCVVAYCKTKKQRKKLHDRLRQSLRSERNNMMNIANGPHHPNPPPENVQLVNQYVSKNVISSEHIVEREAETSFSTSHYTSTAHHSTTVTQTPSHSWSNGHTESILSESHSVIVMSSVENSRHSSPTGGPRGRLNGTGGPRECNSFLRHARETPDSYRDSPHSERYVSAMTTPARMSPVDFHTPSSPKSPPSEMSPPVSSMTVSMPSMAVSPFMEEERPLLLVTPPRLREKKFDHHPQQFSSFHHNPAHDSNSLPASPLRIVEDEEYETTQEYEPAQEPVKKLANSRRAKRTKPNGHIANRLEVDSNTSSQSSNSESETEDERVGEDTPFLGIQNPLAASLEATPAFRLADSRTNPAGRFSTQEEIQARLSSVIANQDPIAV
Sequence of Neurogenic locus notch homolog protein 3 (Homo sapiens) (Q9UM47 whole entry, looked up): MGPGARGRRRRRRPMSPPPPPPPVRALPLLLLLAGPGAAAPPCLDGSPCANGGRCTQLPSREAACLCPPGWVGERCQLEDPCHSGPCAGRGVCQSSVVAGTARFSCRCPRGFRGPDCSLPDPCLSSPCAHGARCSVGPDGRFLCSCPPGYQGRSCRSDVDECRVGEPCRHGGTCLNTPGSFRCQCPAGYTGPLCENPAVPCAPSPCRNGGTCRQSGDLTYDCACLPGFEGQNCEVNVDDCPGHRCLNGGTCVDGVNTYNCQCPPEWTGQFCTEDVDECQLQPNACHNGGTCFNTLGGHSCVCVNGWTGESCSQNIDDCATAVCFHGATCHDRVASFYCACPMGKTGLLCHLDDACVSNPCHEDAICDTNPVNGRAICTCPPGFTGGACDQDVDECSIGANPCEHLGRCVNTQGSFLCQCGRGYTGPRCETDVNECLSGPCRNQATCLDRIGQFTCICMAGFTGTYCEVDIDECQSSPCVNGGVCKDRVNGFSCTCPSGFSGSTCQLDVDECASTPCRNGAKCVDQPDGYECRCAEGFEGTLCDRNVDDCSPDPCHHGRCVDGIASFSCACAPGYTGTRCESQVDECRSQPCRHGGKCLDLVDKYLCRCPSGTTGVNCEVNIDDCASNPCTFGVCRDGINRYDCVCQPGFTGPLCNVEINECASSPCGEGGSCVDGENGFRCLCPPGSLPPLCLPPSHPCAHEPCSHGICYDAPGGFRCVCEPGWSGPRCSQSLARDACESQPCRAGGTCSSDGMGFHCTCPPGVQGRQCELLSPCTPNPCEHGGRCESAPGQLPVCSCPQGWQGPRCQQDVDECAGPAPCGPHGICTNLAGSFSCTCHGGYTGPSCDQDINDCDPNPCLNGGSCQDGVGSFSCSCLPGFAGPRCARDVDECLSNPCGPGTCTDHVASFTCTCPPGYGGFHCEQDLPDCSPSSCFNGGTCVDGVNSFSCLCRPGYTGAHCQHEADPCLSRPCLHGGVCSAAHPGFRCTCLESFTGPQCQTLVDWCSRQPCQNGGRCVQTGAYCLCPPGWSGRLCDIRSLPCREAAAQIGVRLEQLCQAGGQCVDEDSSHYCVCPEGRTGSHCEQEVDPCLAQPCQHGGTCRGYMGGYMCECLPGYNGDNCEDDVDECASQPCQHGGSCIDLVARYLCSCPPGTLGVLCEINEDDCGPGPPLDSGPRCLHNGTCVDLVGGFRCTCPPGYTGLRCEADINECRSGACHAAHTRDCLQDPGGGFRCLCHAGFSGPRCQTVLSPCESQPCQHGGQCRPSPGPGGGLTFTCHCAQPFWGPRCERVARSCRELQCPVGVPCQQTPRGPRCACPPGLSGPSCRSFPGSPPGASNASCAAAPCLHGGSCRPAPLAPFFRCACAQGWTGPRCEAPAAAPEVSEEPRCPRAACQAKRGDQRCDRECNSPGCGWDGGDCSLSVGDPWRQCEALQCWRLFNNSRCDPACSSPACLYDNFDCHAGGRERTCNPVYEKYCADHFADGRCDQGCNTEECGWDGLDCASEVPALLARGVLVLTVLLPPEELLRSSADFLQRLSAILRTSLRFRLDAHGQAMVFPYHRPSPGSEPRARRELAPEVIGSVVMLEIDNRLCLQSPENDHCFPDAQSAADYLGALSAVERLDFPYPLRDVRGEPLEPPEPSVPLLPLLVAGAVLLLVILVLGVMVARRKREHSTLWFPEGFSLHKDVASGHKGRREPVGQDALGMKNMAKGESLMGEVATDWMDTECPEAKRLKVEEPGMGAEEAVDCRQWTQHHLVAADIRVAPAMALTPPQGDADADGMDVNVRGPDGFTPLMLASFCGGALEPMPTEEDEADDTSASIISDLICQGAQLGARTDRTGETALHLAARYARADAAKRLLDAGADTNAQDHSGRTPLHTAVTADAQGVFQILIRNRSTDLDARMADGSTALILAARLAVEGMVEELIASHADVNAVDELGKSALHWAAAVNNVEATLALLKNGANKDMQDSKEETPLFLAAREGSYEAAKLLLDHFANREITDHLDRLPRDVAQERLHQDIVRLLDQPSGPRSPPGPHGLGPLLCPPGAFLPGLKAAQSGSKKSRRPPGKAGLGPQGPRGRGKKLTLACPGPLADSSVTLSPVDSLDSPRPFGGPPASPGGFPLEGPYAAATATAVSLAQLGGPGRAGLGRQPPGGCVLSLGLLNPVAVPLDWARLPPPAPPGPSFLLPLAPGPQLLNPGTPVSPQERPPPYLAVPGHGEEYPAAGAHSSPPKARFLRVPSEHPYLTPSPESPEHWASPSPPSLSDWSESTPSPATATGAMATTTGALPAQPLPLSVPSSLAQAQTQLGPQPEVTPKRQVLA

`CC(C)=CCCC(C)=CC(O)C1C=CC2C(=O)NC(=O)C2N1Nc1ccccn1` (stereo not given): the composite z-score in [1] is -0.631; in experiment [2], 1.6; in experiment [3], 0.059; in experiment [4], 1.16; in experiment [5], 1.57; in experiment [6] it was 0.966. For the same compound, the composite z-score in [7] is 1.23; in experiment [9] it was 1.21; in [10] it was -0.109; in experiment [11], 1.56; in [15], 1.8; in experiment [17] it was 0.212. Further, the composite z-score in experiment [18] was 1.36; in experiment [19] it was 1.11; in experiment [20] it was 0.186. Moreover, the z-score in experiment [8] was -0.385 (inactive); in experiment [12], -1.17 (inactive); in experiment [13], 0.504 (inactive); in experiment [14], -0.952 (inactive); in experiment [16] it was -0.978 (inactive).

With `C=CCNC(=O)[C@H]1[C@@H]2C(=O)O[C@@H](c3ccccc3)[C@@H](c3ccccc3)N2[C@@H](c2ccc(OCCO)cc2)[C@]12C(=O)Nc1ccccc12`, the composite z-score was -0.0085 in experiment [1]; 0.586 in experiment [2]; 0.083 in [3]; 0.331 in [4]; -0.353 in experiment [5]; 1.65 in experiment [6]. Moreover, the composite z-score in experiment [7] is 1.13; in experiment [9], -0.189; in [10], -0.613; in [11] it was 1.18; in experiment [15] it was 3.36; in [17], -0.0785. For the same compound, the composite z-score is 0.167 in experiment [18], 0.457 in experiment [19] and -0.194 in experiment [20]. Moreover, the z-score in experiment [8] is -2.89 (inactive); in experiment [12], 1.24 (inactive); in experiment [13], 0.259 (inactive); in experiment [14], 2.84 (inactive); in experiment [16], 1.35 (inactive).

As for `O=C1NC(=O)C2C1C=CC(C(O)c1ccc(B(O)O)cc1)N2Nc1ccc(Cl)cc1Cl` (stereo not given), the composite z-score in experiment [1] is -0.144; in experiment [2] it was -0.397; in [3], -0.0095; in experiment [4], 0.454; in [5] it was 1.11; in experiment [6], 1.16. Besides, the composite z-score is 0.955 in experiment [7]; 0.514 in experiment [9]; -0.0645 in [10]; -0.201 in experiment [11]; 1.71 in [15]; 0.126 in experiment [17]. For the same compound, the composite z-score in experiment [18] was -0.255; in experiment [19] it was 0.287; in experiment [20], -0.0238. In addition, the z-score in experiment [8] was 0.402 (inactive); in experiment [12], 1.33 (inactive); in experiment [13], -0.229 (inactive); in experiment [14], 0.715 (inactive); in experiment [16], -0.758 (inactive).

With `C=CCC(OC(C)=O)[C@@H]1[C@@H](N(Cc2cccc3ccccc23)C(=O)Cc2ccc(OC)cc2)c2cc(OCCCO)ccc2N1C(=O)Cc1ccc2ccccc2c1` (stereo not given in full), the composite z-score in experiment [1] was -0.289; in [2] it was -0.176; in experiment [3], -0.14; in experiment [4] it was 0.184; in experiment [5] it was -0.529; in experiment [6], 0.906. In addition, the composite z-score in experiment [7] is -0.29; in experiment [9], 0.165; in [10] it was -0.364; in experiment [11], 0.402; in [15], 0.574; in experiment [17], -0.0911. For the same compound, the composite z-score in experiment [18] is 0.656; in [19], -0.87; in experiment [20] it was -0.0828. In addition, the z-score in [8] was -1.77 (inactive); in experiment [12], -0.0978 (inactive); in experiment [13], 0.374 (inactive); in experiment [14] it was -1.51 (inactive); in experiment [16], -0.079 (inactive).

With `C=C(CCCC)C(=O)CC[C@@H](OC(=O)c1ccccc1-c1ccccc1C(=O)O)c1ccccc1OCCO`, the composite z-score in [1] is -0.173; in [2], 0.222; in [3] it was -0.0566; in experiment [4] it was 0.803; in experiment [5], -0.0697; in experiment [6], -0.0918. The composite z-score in [7] was 0.0551; in experiment [9], -0.501; in experiment [10], 0.0373; in experiment [11] it was 1.23; in experiment [15] it was -0.583; in experiment [17], -0.146. In addition, the values for the composite z-score in experiment [18], in experiment [19] and in experiment [20] were 1.2, 0.48 and -0.178, respectively. The z-score is -0.39 (inactive) in experiment [8]; -0.576 (inactive) in [12]; -1.19 (inactive) in experiment [13]; -1.61 (inactive) in experiment [14]; 0.306 (inactive) in [16].
